# Reference: PubChem BioAssay (EPA / NIEHS)
# Several values for one entry are separate records, joined by “and”; a condition that tells them apart may be missing. Identical values can stand only once. Inconclusive results are not listed. Some compounds were tested as several samples or in several runs, with calls that do not always agree. Activity calls are given as the source filed them. How the source made its calls, unless noted: active means hit-call score of the fitted dose curve at least 0.9, where 1 is the maximum; inactive means score below 0.9.
# Legend:
# [1] = CCTE_Padilla_ZF_144hpf_TERATOSCORE: (Legacy) CCTE's 144 Hour Post-fertilization zebrafish Assay Teratoscore, Padilla Lab (AID 2283679);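 on AC50: zebrafish embryos with chorions exposed by immersion from 6-8 hpf to 5 dpf with daily renewal; teratogenicity score from eye scoring of death hatching and malformations at 144 hpf; higher score means more developmental defects relative to DMSO baseline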
# Method in brief: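 Larvae scored by eye at 144 hpf for death, hatching and malformations after a day in clean Hanks'. Before that, daily-renewed exposure at 80 uM (0.4% DMSO, 26C) from roughly 6-8 hpf through 5 dpf, 4 embryos per chemical.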
# [2] = CLD_ACTIN_6hr: CellzDirect (CLD) Gene Expression Assay for Baseline Control (Actin) at 6 hours (AID 2283676; active means hit-call score of the fitted dose curve at least 0.9, where 1 is the maximum;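 further: active means increased actin mRNA relative to DMSO vehicle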)
# Method in brief: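 Baseline actin transcript level measured by qNPA (S1 nuclease protection, chemiluminescence) in human hepatocyte cultures 6 h after chemical exposure; 0.2% DMSO vehicle as reference, cytotoxicity noted from morphology.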
# [3] = read-out: Cytochrome P450 2B6 (Homo sapiens) (UniProt P20813); test: CLD_CYP2B6_6hr: CellzDirect (CLD) Gene Expression Assay for xenobiotic metabolism (CYP2B6) at 6 hours (AID 2283677; active means hit-call score of the fitted dose curve at least 0.9, where 1 is the maximum;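 further: actives raise CYP2B6 transcript above DMSO baseline so AC50 marks an inducer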)
# Method in brief: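 CYP2B6 transcript levels, read by chemiluminescent qNPA, were fitted for increase versus DMSO baseline; cultured human liver hepatocytes from two donor preparations were harvested 6 h after exposure to test chemicals at multiple concentrations.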
# [4] = read-out: Cytochrome P450 2C19 (Homo sapiens) (UniProt P33261); test: CLD_CYP2C19_6hr: CellzDirect (CLD) Gene Expression Assay for xenobiotic metabolism (CYP2C19) at 6 hours (AID 2283678; active means hit-call score of the fitted dose curve at least 0.9, where 1 is the maximum)
# Method in brief: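 CYP2C19 transcript induction was quantified by quantitative nuclease protection assay with chemiluminescent read-out, 6 h after dosing. Cells were primary human hepatocytes from two donor preparations, given fresh dosing solutions daily in 0.2% DMSO vehicle. Activity was relative to DMSO.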
# [5] = read-out: Cytochrome P450 3A4 (Homo sapiens) (UniProt P08684); test: CLD_CYP3A4_6hr: CellzDirect (CLD) Gene Expression Assay for xenobiotic metabolism (CYP3A4) at 6 hours (AID 2283680; active means hit-call score of the fitted dose curve at least 0.9, where 1 is the maximum)
# Method in brief: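 CYP3A4 mRNA induction, 6 h after dosing of cultured primary human hepatocytes from two donors, read by quantitative nuclease protection (qNPA, chemiluminescence). Vehicle 0.2% DMSO as baseline; morphology-based cytotoxicity annotated yes/no.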
# [6] = read-out: Glyceraldehyde-3-phosphate dehydrogenase (Homo sapiens) (UniProt P04406); test: CLD_GAPDH_6hr: CellzDirect (CLD) Gene Expression Assay for Baseline Control (Glyceraldehyde 3-phosphate dehydrogenase) at 6 hours (AID 2283681; active means hit-call score of the fitted dose curve at least 0.9, where 1 is the maximum;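 further: active means increased signal relative to DMSO vehicle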)
# Method in brief: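 GAPDH baseline-control readout from qNPA (S1 nuclease digestion, probe hybridization, chemiluminescence) in lysates of cultured human hepatocytes harvested 6 h post-dosing. Chemicals tested at multiple concentrations versus 0.2% DMSO vehicle; microscopy-based cytotoxicity flagged yes/no.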
# [7] = read-out: HMG-CoA synthase (HMGCS2), HMGCS2 (gene 3158); test: CLD_HMGCS2_6hr: CellzDirect (CLD) Gene Expression Assay for HMG-CoA synthase (HMGCS2) at 6 hours (AID 2283682; active means hit-call score of the fitted dose curve at least 0.9, where 1 is the maximum;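 further: actives raise HMGCS2 transcript above the 0.2% DMSO vehicle baseline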)
# Method in brief: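 HMGCS2 transcript induction read by quantitative nuclease protection with chemiluminescence, 6 h after dosing of primary human hepatocytes. Baseline was 0.2% DMSO vehicle; phase-contrast morphology gave a yes/no cytotoxicity annotation.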
# [8] = read-out: xenobiotic metabolism (CYP1A2), CYP1A2 (gene 1544); test: CLD_CYP1A2_24hr: CellzDirect (CLD) Gene Expression Assay for xenobiotic metabolism (CYP1A2) at 24 hours (AID 2283683; active means hit-call score of the fitted dose curve at least 0.9, where 1 is the maximum)
# Method in brief: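 CYP1A2 mRNA induction measured by quantitative nuclease protection (chemiluminescent) in human primary hepatocytes 24 h after multi-concentration chemical dosing with daily fresh solutions. DMSO (0.2%) baseline; positive-direction fitting; morphology-based cytotoxicity noted.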
# [9] = read-out: ABC Transporter (ABCB1), ABCB1 (gene 5243); test: CLD_ABCB1_24hr: CellzDirect (CLD) Gene Expression Assay for ABC Transporter (ABCB1) at 24 hours (AID 2283684; active means hit-call score of the fitted dose curve at least 0.9, where 1 is the maximum)
# Method in brief: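 ABCB1 mRNA induction versus 0.2% DMSO vehicle was read by qNPA chemiluminescence at 24 h. Cultured human hepatocytes from two donor preparations received daily fresh dosing, and phase-contrast cytotoxicity calls were annotated alongside the data.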
# Cytochrome P450 3A4 (Homo sapiens), sequence (P08684 whole entry, looked up): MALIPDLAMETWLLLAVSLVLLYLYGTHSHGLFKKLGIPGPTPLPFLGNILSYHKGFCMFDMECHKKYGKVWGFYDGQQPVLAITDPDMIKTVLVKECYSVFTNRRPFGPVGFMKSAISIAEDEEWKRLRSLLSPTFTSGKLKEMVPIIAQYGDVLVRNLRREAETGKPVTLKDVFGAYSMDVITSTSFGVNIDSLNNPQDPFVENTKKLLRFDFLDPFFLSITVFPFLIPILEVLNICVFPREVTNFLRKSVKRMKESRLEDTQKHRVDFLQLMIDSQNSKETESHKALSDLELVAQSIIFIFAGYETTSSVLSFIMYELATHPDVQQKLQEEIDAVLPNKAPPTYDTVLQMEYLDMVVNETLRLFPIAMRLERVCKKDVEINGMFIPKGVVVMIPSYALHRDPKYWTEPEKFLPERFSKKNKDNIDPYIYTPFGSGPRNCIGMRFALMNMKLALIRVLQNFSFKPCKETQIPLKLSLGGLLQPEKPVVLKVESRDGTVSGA
# Glyceraldehyde-3-phosphate dehydrogenase (Homo sapiens), sequence (P04406 whole entry, looked up): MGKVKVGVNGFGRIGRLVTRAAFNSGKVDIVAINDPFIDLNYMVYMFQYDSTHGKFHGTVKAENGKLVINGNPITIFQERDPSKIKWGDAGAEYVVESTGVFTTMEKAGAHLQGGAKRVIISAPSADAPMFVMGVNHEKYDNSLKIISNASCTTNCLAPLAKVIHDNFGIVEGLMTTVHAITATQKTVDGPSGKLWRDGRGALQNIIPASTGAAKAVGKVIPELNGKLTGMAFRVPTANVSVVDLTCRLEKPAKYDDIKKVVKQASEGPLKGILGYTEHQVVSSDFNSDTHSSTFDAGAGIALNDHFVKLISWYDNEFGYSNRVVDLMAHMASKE
# Cytochrome P450 2C19 (Homo sapiens), sequence (P33261 whole entry, looked up): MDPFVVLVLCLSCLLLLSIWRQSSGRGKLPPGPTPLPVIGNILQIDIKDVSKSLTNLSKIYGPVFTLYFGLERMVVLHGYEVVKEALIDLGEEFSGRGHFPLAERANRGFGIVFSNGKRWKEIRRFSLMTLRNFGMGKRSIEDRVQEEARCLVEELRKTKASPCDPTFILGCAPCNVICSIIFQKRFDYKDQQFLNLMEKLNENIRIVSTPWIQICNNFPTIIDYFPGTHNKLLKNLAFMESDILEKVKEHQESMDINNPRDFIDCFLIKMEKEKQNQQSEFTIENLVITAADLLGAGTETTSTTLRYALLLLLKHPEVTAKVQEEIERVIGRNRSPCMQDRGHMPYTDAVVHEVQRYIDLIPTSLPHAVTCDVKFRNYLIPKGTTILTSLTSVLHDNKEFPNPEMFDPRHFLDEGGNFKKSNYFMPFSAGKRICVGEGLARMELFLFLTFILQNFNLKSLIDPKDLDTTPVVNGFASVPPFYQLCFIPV
smiles,measurement,setting,value
CO/C=C(/C(=O)OC)c1ccccc1COc1cccc(C(F)(F)F)n1,AC50,[1],0.168 µM (active)
CCNc1nc(NC(C)C)nc(SC)n1,outcome,[2],inactive
same,AC50,[3],1 µM (active)
same,outcome,[4],inactive
same,AC50,[1],149 µM (active)
same,AC50,[5],1.79 µM (active)
same,outcome,[6],inactive
same,outcome,[7],inactive
same,AC50,[8],1.29 µM (active)
same,outcome,[9],inactive
CCOC(=O)C(O)(c1ccc(Cl)cc1)c1ccc(Cl)cc1,AC50,[1],1.71 µM (active)
Oc1ccc(Cl)cc1Cl,AC50,[1],56.6 µM (active)
CN(C)CCO,outcome,[1],inactive
ClC1=C(Cl)[C@]2(Cl)[C@@H]3[C@@H]4C[C@@H]([C@H]5O[C@@H]45)[C@@H]3[C@@]1(Cl)C2(Cl)Cl,AC50,[1],0.345 µM (active)
C[C@]12CCC(=O)C=C1CC[C@@H]1[C@@H]2CC[C@@]2(C)[C@H]1CC[C@]2(C)O,AC50,[1],24.4 µM (active)
COc1ccc(O)c(C(C)(C)C)c1,AC50,[1],57.8 µM (active)
CN(C)c1nc(=O)n(C2CCCCC2)c(=O)n1C,outcome,[2],inactive
same,outcome,[3],inactive
same,outcome,[1],inactive
same,outcome,[5],inactive
same,outcome,[6],inactive
same,outcome,[7],inactive
same,outcome,[8],inactive
same,outcome,[9],inactive
ClC(Cl)=C(c1ccc(Cl)cc1)c1ccc(Cl)cc1,AC50,[1],8.32 µM (active)
Oc1ccc(C(c2ccc(O)cc2)(C(F)(F)F)C(F)(F)F)cc1,AC50,[1],18.1 µM (active)
C1CC2OC2CC1C1CO1 (stereo not drawn),AC50,[1],77.8 µM (active)
CCC(=O)O[C@H]1CC[C@H]2[C@@H]3CCC4=CC(=O)CC[C@]4(C)[C@H]3CC[C@]12C,AC50,[1],79.4 µM (active)
CC#Cc1cc(C)nc(Nc2ccccc2)n1,AC50,[1],33.4 µM (active)
CCCCCCCCOC(=O)c1ccccc1C(=O)OCCCCCCCC,outcome,[1],inactive
c1cc2ccc3cccc4ccc(c1)c2c34,AC50,[1],13.5 µM (active)
Cc1cc(O)ccc1Cl,AC50,[1],112 µM (active)
CCCN(CCC)N=O,outcome,[1],inactive
Cc1cc2c3c(c1)C(c1ccccc1)=N[C@@H](NC(=O)c1ccncc1)C(=O)N3CC2,AC50,[1],54.4 µM (active)
CCCCCCCCCC[N+](C)(C)CCCCCCCCCC,AC50,[1],4.53 µM (active)
Nc1ccc(-c2ccc(N)cc2)cc1,AC50,[1],33 µM (active)
Oc1c(Cl)c(Cl)c(Cl)c(Cl)c1Cl,AC50,[1],0.806 µM (active)
O=C(O)C(F)(F)C(F)(F)C(F)(F)C(F)(F)C(F)(F)C(F)(F)C(F)(F)C(F)(F)F,AC50,[1],53.7 µM (active)
CCCCCCCCCc1ccc(O)cc1,AC50,[1],61.4 µM (active)
O=NN(c1ccccc1)c1ccccc1,AC50,[1],53.4 µM (active)
O=C(O)C(F)(F)C(F)(F)C(F)(F)C(F)(F)C(F)(F)C(F)(F)C(F)(F)C(F)(F)C(F)(F)F,AC50,[1],60.2 µM (active)
O=S(=O)(O)C(F)(F)C(F)(F)C(F)(F)C(F)(F)C(F)(F)C(F)(F)F,AC50,[1],123 µM (active)
CC(c1ccc(O)cc1)(c1ccc(O)cc1)c1ccc(O)cc1,outcome,[1],inactive
c1ccc(-c2ccccc2)cc1,AC50,[1],4.5 µM (active)
same,outcome,[1],inactive
CCC(C)(c1ccc(O)cc1)c1ccc(O)cc1,AC50,[1],15.5 µM (active) and 1.34 µM (active)
ClC1=C(Cl)[C@]2(Cl)[C@@H]3[C@H]4C[C@H]([C@@H]5O[C@H]45)[C@@H]3[C@@]1(Cl)C2(Cl)Cl,AC50,[1],0.00973 µM (active)
ClC1=C(Cl)[C@]2(Cl)[C@@H]3[C@@H](Cl)[C@H]4O[C@H]4[C@@H]3C1(Cl)C2(Cl)Cl,AC50,[1],0.547 µM (active)
